Experimental data: PubChem BioAssay (NCATS)
Records with an inconclusive call do not appear. Activity calls are given as the source filed them. Unless noted, calls come from the whole dose curve.

Columns and labels:
[1] = qHTS for Inhibitors of the Functional Ribonucleoprotein Complex (vRNP) of Lassa (LASV) Arenavirus: LASV Primary Screen - GLuc reporter signal (AID 1347082; calls by dose curve; tested in HEK293 reporter line; note: nearly all actives have a fitted effect of over 60% in size)
[2] = qHTS for Inhibitors of the Functional Ribonucleoprotein Complex (vRNP) of Lassa (LASV) Arenavirus: Viability assay - alamar blue signal for LASV Primary Screen (AID 1347083; calls by dose curve; tested in HEK293 reporter line; note: nearly all actives have a fitted effect of over 80% in size)
[3] = qHTS for Inhibitors of the Functional Ribonucleoprotein Complex (vRNP) of Lymphocytic Choriomeningitis Arenaviruses (LCMV): Viability assay - alamar blue signal for LCMV Primary Screen (AID 1347085; calls by dose curve; tested in HEK293 reporter line; note: nearly all actives have a fitted effect of over 80% in size)
[4] = molecular target: Nucleoprotein (Lymphocytic choriomeningitis virus (strain Armstrong)) (UniProt P09992); test: qHTS for Inhibitors of the Functional Ribonucleoprotein Complex (vRNP) of Lymphocytic Choriomeningitis Arenaviruses (LCMV): LCMV Primary Screen - GLuc reporter signal (AID 1347086); note: nearly all actives have a fitted effect of over 70% in size
Sequence of Nucleoprotein (Lymphocytic choriomeningitis virus (strain Armstrong)) (P09992 whole entry, looked up): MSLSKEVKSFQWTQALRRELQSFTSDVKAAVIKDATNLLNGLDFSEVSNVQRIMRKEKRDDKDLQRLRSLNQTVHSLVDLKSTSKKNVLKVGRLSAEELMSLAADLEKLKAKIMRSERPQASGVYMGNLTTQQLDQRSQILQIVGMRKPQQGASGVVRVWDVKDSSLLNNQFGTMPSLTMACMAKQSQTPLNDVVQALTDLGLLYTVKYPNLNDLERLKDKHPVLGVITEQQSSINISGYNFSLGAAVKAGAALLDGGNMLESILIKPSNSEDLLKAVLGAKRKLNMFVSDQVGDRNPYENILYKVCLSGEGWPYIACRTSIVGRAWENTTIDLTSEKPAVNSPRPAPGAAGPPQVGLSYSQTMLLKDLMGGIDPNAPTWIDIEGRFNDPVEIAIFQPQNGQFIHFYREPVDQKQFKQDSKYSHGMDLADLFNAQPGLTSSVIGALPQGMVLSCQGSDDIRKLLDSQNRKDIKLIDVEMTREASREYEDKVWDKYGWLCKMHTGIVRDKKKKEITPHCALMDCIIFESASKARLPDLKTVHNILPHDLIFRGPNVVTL
% is set by controls: 0 for no effect and ±100 for the full control effect.
Note: series mostly up to about 57 µM.

C#C[C@]1(O)CC[C@H]2[C@@H]3CCC4=CC(=O)CC[C@@H]4[C@H]3CC[C@@]21C
inactive: Potency [1] | Potency [2] | Potency [3] | Potency [4]

O=C1OC2(c3ccc(O)cc3Oc3cc(O)ccc32)c2ccccc21
inactive: Potency [1] | Potency [2] | Potency [3] | Potency [4]

CN1CCC(=C2c3ccccc3Sc3ccccc32)CC1
inactive: Potency [1] | Potency [2] | Potency [3] | Potency [4]

O=S1(=O)c2cccc3cccc(c23)N1CCCN1CCN(c2ccc(F)cc2)CC1
inactive: Potency [1] | Potency [2] | Potency [3] | Potency [4]

CCCCCCCCCCCCCCCCC(C(=O)O)C(O)(CC(=O)O)C(=O)O (stereo not given)
inactive: Potency [1] | Potency [2] | Potency [3] | Potency [4]

CC(=O)Oc1ccc(C(c2ccc(OC(C)=O)cc2)c2ccccn2)cc1
inactive: Potency [1] | Potency [2] | Potency [3] | Potency [4]

Cc1ccc(Cl)c(OCC(O)CNC(C)(C)C)c1 (stereo not given)
inactive: Potency [1] | Potency [2] | Potency [3] | Potency [4]

Oc1ccc(Cl)cc1Cc1cc(Cl)ccc1O
inactive: Potency [1] | Potency [2] | Potency [3] | Potency [4]

Cc1cc(CC(=O)O)n(C)c1C(=O)c1ccc(Cl)cc1
inactive: Potency [1] | Potency [2] | Potency [3] | Potency [4]

COc1cc(NS(=O)(=O)c2ccc(N)cc2)ncn1
inactive: Potency [1] | Potency [2] | Potency [3] | Potency [4]

Cc1cc(C(C)(C)C)cc(C)c1CC1=NCCN1
inactive: Potency [1] | Potency [2] | Potency [3] | Potency [4]

CCOC(=O)[C@H](CCc1ccccc1)N[C@@H](C)C(=O)N1C(=O)N(C)C[C@H]1C(=O)O
inactive: Potency [1] | Potency [2] | Potency [3] | Potency [4]

NS(=O)(=O)c1cc2c(cc1Cl)NC(CSCc1ccccc1)=NS2(=O)=O
inactive: Potency [1] | Potency [2] | Potency [3] | Potency [4]

CCC1(c2cnc[nH]2)Cc2ccccc2C1
inactive: Potency [1] | Potency [2] | Potency [3] | Potency [4]

O=C(CCCN1CCC(O)(c2ccc(Br)cc2)CC1)c1ccc(F)cc1
inactive: Potency [1] | Potency [2] | Potency [3] | Potency [4]

O=C(Nc1ccccc1)OCC(CN1CCCCC1)OC(=O)Nc1ccccc1 (stereo not given)
inactive: Potency [1] | Potency [2] | Potency [3] | Potency [4]

c1ccc2[nH]c(-c3cscn3)nc2c1
inactive: Potency [1] | Potency [2] | Potency [3] | Potency [4]

CCCCCCCCNC(C)C(O)c1ccc(SC(C)C)cc1 (stereo not given)
inactive: Potency [1] | Potency [2] | Potency [3] | Potency [4]

O=C(O)CP(=O)(O)O
inactive: Potency [1] | Potency [2] | Potency [3] | Potency [4]

O=C1O[C@H]([C@@H](O)CO)C(O)=C1O
inactive: Potency [1] | Potency [2] | Potency [3] | Potency [4]

Cc1c(F)cc2c(=O)c(C(=O)O)cn3c2c1CCC3C (stereo not given)
inactive: Potency [1] | Potency [2] | Potency [3] | Potency [4]

Clc1ccccc1-c1nc(-c2ccncc2)no1
inactive: Potency [1] | Potency [2] | Potency [3] | Potency [4]

CCCCCCCCCCCCOS(=O)(=O)O
inactive: Potency [1] | Potency [2] | Potency [3] | Potency [4]

C=CCOc1ccccc1OCC(O)CNC(C)C (stereo not given)
inactive: Potency [1] | Potency [2] | Potency [3] | Potency [4]

COc1cc(C(=S)N2CCOCC2)ccc1O
inactive: Potency [1] | Potency [2] | Potency [3] | Potency [4]

CC(=O)CCC(=O)O
inactive: Potency [1] | Potency [2] | Potency [3] | Potency [4]

OC[C@@H](O)[C@@H](O)[C@H](O)[C@H](O)CO
inactive: Potency [1] | Potency [2] | Potency [3] | Potency [4]

Oc1c(Cl)cc(Cl)c2cccnc12
inactive: Potency [1] | Potency [2] | Potency [3] | Potency [4]

O=C1NC2CCCCN2C12CCN(CCCN1c3ccccc3CCc3ccc(Cl)cc31)CC2 (stereo not given)
inactive: Potency [1] | Potency [2] | Potency [3] | Potency [4]

CC(C)(C)c1ccc(C(O)CCCN2CCC(C(O)(c3ccccc3)c3ccccc3)CC2)cc1 (stereo not given)
inactive: Potency [1] | Potency [2] | Potency [3] | Potency [4]

C/C=C/c1ccc(O)c(OC)c1
inactive: Potency [1] | Potency [2] | Potency [3] | Potency [4]

COc1cc(NS(=O)(=O)c2ccc(N)cc2)nc(OC)n1
inactive: Potency [1] | Potency [2] | Potency [3] | Potency [4]

CC(C)(C)C(=O)NCCCC(=O)O
inactive: Potency [1] | Potency [2] | Potency [3] | Potency [4]

C=C(C)C(=O)OCC(O)CO (stereo not given)
inactive: Potency [1] | Potency [2] | Potency [3] | Potency [4]

CC(=O)OC/C=C(C)/C=C/C=C(C)/C=C/C1=C(C)CCCC1(C)C
inactive: Potency [1] | Potency [2] | Potency [3] | Potency [4]

CC1CC(=O)NN=C1c1ccc(NCC(C)(C)NCC(O)COc2cc(Cl)ccc2C#N)cc1 (stereo not given)
inactive: Potency [1] | Potency [2] | Potency [3] | Potency [4]

Cn1c(=O)c2c(ncn2C)n(C)c1=O
inactive: Potency [1] | Potency [2] | Potency [3] | Potency [4]

Cc1cc(C)c(/C=C2\C(=O)Nc3ccccc32)[nH]1
inactive: Potency [1] | Potency [2] | Potency [3] | Potency [4]

CN1[C@@H]2CC[C@H]1CC(OC(=O)c1c[nH]c3ccccc13)C2 (stereo not given in full)
inactive: Potency [1] | Potency [2] | Potency [3] | Potency [4]

CN(C(=O)c1c(O)c2ccccc2n(C)c1=O)c1ccccc1
inactive: Potency [1] | Potency [2] | Potency [3] | Potency [4]

Cc1ccc(C(=O)Oc2ccc(C(O)CNC(C)(C)C)cc2OC(=O)c2ccc(C)cc2)cc1 (stereo not given)
inactive: Potency [1] | Potency [2] | Potency [3] | Potency [4]

C/C(=C(\CCOP(=O)(O)O)SC(=O)c1ccccc1)N(C=O)Cc1cnc(C)nc1N
inactive: activity change, negative = inhibition [1] 1.78% [at 5.82 µM] | activity change, negative = reduced viability [2] 7.22% [at 5.82 µM] | activity change, negative = lower viability [3] -0.415% [at 5.82 µM] | activity change, negative = inhibition [4] -1.19% [at 5.82 µM]

CC(C)(C)CC(C)(C)c1ccc(O)c(Cc2ccc(Cl)cc2Cl)c1
inactive: Potency [1] | Potency [2] | Potency [3] | Potency [4]

CCn1c(=O)c2c(nc(C=Cc3ccc(OC)c(OC)c3)n2C)n(CC)c1=O
inactive: Potency [1] | Potency [2] | Potency [3] | Potency [4]

CCCCCN(CCCCC)C(=O)C(CCC(=O)O)NC(=O)c1ccc(Cl)c(Cl)c1 (stereo not given)
inactive: Potency [1] | Potency [2] | Potency [3] | Potency [4]

C[C@]12CC[C@@H]3c4ccc(O)cc4CC[C@H]3[C@@H]1C[C@@H](O)[C@@H]2O
inactive: Potency [1] | Potency [2] | Potency [3] | Potency [4]

CCCCCCCCCCCCCCCCCCOCC(O)CO (stereo not given)
inactive: Potency [1] | Potency [2] | Potency [3] | Potency [4]

Cc1cccc(OCC(O)CNC(C)(C)C)c1C (stereo not given)
inactive: Potency [1] | Potency [2] | Potency [3] | Potency [4]

O=C(O)c1ccccc1Nc1cc(Cl)ccc1C(=O)O
inactive: Potency [1] | Potency [2] | Potency [3] | Potency [4]

CC(C)OC(=O)c1cc2c(OCC(O)CNC(C)(C)C)cccc2[nH]1 (stereo not given)
inactive: Potency [1] | Potency [2] | Potency [3] | Potency [4]

CN(C)CCN1C(=O)c2ccccc2N(C)c2ccccc21
inactive: Potency [1] | Potency [2] | Potency [3] | Potency [4]

CC(=O)OCC(=O)[C@@]1(O)CC[C@H]2[C@@H]3CCC4=CC(=O)C=C[C@]4(C)[C@H]3[C@@H](O)C[C@@]21C
inactive: Potency [1] | Potency [2] | Potency [3] | Potency [4]

CCOC(=O)OCC/C(SC(=O)OCC)=C(\C)N(C=O)Cc1cnc(C)nc1N
inactive: Potency [1] | Potency [2] | Potency [3] | Potency [4]

CC(=O)O[C@H]1CC[C@@]2(C)C(=CC[C@@H]3[C@@H]2CC[C@]2(C)C(C(C)=O)=CC[C@@H]32)C1
inactive: Potency [1] | Potency [2] | Potency [3] | Potency [4]

Clc1ccc(C(Cn2ccnc2)OCc2ccc(Sc3ccccc3)cc2)c(Cl)c1 (stereo not given)
inactive: Potency [1] | Potency [2] | Potency [3] | Potency [4]

C#C[C@]1(OC(C)=O)CC[C@H]2[C@@H]3CCC4=C/C(=N/O)CC[C@@H]4[C@H]3CC[C@@]21CC
inactive: Potency [1] | Potency [2] | Potency [3] | Potency [4]

N[C@@H](CSSC[C@H](N)C(=O)O)C(=O)O
inactive: activity change, negative = inhibition [1] -0.506% [at 0.757 µM] | activity change, negative = reduced viability [2] 9.51% [at 0.757 µM] | activity change, negative = lower viability [3] 6.72% [at 0.757 µM] | activity change, negative = inhibition [4] 13.5% [at 0.757 µM]

Oc1ccc(CCNCCCCCCNCCc2ccccc2)cc1O
inactive: Potency [1] | Potency [2] | Potency [3] | Potency [4]

NC(=O)c1ncn([C@@H]2O[C@H](CO)[C@@H](O)[C@H]2O)c1N
inactive: Potency [1] | Potency [2] | Potency [3] | Potency [4]

OC(C#CCN1CCCC1)(c1ccccc1)c1ccccc1
inactive: Potency [1] | Potency [2] | Potency [3] | Potency [4]
